Screens deposited in PubChem BioAssay by National Center for Advancing Translational Sciences (NCATS).
A selection: hits, their analogues and other compounds. The true share with any hit is near 19%.
HT1080-NT tox = kills 2HG-producing HT-1080-NT fibrosarcoma cells; AID 686970; HT-1080-NT fibrosarcoma viability, CellTiter-Glo ATP luminescence, 48 h; Potency, µM (top dose mostly 46.1 µM), hits mostly cytotoxic; 1.6% of 360,000 active;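 also: NT is the 2HG producing partner of a matched IDH1 knockdown line; nearly all actives have a fitted effect of over 55% in size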
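A 48-hour cytotoxicity screen used HT-1080-NT cells plated 2 hours before compound delivery. ATP-based CellTiter-Glo luminescence measured viability, normalized to DMSO and no-cell controls.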
HT1080 IDH1KD tx = toxicity to HT-1080 IDH1 knockdown cells (counter line); HT-1080 IDH1 knockdown viability, ATP luminescence, 48 h; Potency, µM (titrated, usually from 46.1 µM), most hits filed as cytotoxic; 2% of 360,000 active
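Assay cells: HT-1080 with IDH1 knockdown, 750 per well, RPMI/5% FBS. Exposure: 48 h at 37 °C following 2 h pre-incubation. Read: CellTiter-Glo luminescence; fitted concentration-response, curve class assigned.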
IL-1B inflam inh = inhibitors of inflammasome signaling (IL-1 beta secretion); activity change, % at 57.5 µM; AID 743279; THP-1 LPS/ATP IL-1B secretion, AlphaLISA, 16 h; hits give low values; 4.7% of 360,000 active; in the data active = activity change below about -50%; inconclusive = mostly about -30% to -49%
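THP-1 cells pretreated 1 hr with compounds (up to 57.5 uM final), then stimulated with LPS (250 ng/mL final) plus ATP (1.25 mM final); secreted IL-1B measured by AlphaLISA after 16 hr, decreased signal indicating inhibition.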
TDP1 cell CPT = DT40-hTDP1 cell growth loss with CPT; AID 686979; 12% of 420,000 active; Potency, µM (highest dose often 46.2 µM), hits mostly inhibitors; chicken DT40 Tdp1-/-;hTDP1 cells + 20 nM CPT, ATP luminescence, 48 h; also: nearly all actives have a fitted effect of over 55% in size
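Cell growth measured by CellTiter-Glo luminescence after a minimum 48 h, 37 C compound exposure with 20 nM CPT in Tdp1-knockout DT40 cells stably expressing hTDP1, seeded 400/well; qHTS titration format.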
DT40 TDP1 no CPT = qHTS for Inhibitors of human tyrosyl-DNA phosphodiesterase 1 (TDP1): qHTS in cells in absence of CPT; DT40 Tdp1-/- hTDP1 cells, no CPT, ATP luminescence, 48 h; Potency, µM (top dose mostly 46.2 µM), hits mostly inhibitors; 15% of 420,000 active; also: nearly all actives have a fitted effect of over 55% in size
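A cellular qHTS used chicken DT40 cells lacking endogenous Tdp1 but carrying stably transfected human TDP1. Compounds were applied without camptothecin, and cell growth kinetics were judged by ATP-dependent luminescence after ≥48 hr.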
Numbers stand for hits; n = inactive; u = inconclusive; x = no result given; ! = not confirmed by another sample. Unless noted, calls follow the shape of the dose curve; as a rule, active = well fitted curve in the direction sought with a large enough effect; inconclusive = small, poorly fitted or top-dose-only effect, or another doubt; inactive = no such curve, though single readings can be large; an effect the other way counts as inactive or inconclusive.

SMILES | HT1080-NT tox | HT1080 IDH1KD tx | IL-1B inflam inh | TDP1 cell CPT | DT40 TDP1 no CPT
CCC(=O)N1CCC(C)(C(=O)NCc2ccc(F)cc2)C1 (stereo not given) | u | n | n | n | n
CN(C)N1C(N)=C(C#N)C(c2ccccc2)C2=C1CC(C)(C)CC2=O (stereo not given) | n | n | n | n | n
CN(C)c1ccc(/C=C/c2ccnc3c2ccc2c(/C=C/c4ccc(N(C)C)cc4)ccnc23)cc1 | x | x | x | n | n
c1ccc2[nH]c(CSc3nnc(-c4ccncc4)o3)nc2c1 | n | n | n | u | u
Cc1noc(C)c1C(=O)OC(C)C(=O)c1ccc(C(C)(C)C)cc1 (stereo not given) | n | n | n | n | n
CCOc1cc(-c2cc(-c3ccc(N)cc3)nc(N)c2C#N)ccc1O | u | u | -62 | 15µM | 18µM
O=C(NC(=S)N(CCO)Cc1ccccc1)c1ccc(F)cc1Cl | n | n | n | n | n
O=C(NCC(c1cccs1)N1CCOCC1)c1cnc(Cl)c(Cl)c1 (stereo not given) | u | n | -98.5 | u | u
O=C(NC(=S)Nc1ccccn1)c1cccc([N+](=O)[O-])c1 | n | n | n | u | 18.4µM
COc1ccc(-c2cn3c4c(sc3n2)CCCC4)cc1 | n | n | n | n | n
Nc1ccc2nc(-c3ccc(Cl)cc3)[nH]c2c1 | 23µM | 21µM | n | 2.9µM | 4.6µM
O=C1N=C(N2CCOCC2)SC1=Cc1ccco1 | n | n | n | n | n
CCCCN(C)C(=O)c1nc2ccccn2c1CN1CCC[C@H]1CO | n | n | n | n | n
Cc1cccc(C)c1NC(=O)CSc1ncc2c(n1)-c1ccc(Cl)cc1N(Cc1ccccc1)S2(=O)=O | x | x | x | u | 16µM
Cc1ccc2nc(CSc3nnc(NC(=O)c4ccc(C(C)(C)C)cc4)s3)cc(=O)n2c1 | x | x | x | n | n
COc1ccc(CN2CCC(Oc3ccc(C(=O)N4CCCC4)cc3)CC2)c(F)c1 | n | n | n | n | n
Fc1ccc(CSc2nc3ccccc3[nH]2)c2ccccc12 | u | u | n | u | 21µM
Cc1cc(=O)[nH]c(SCC2COC3(CCCCC3)O2)n1 (stereo not given) | n | n | n | n | n
CCN(CC)CCc1nc(-c2ccccc2)no1 | n | n | n | 6.51µM! | 4.11µM!
COc1ccc(OCc2nn[nH]n2)cc1 | n | n | n | n | n
COc1ccc(C2CCCCC2SCC(=O)O)cc1OC (stereo not given) | n | n | n | n | n
Cc1ccc2ncc(S(=O)(=O)c3ccccc3)c(N3CCCCC3C)c2c1 (stereo not given) | n | n | n | 23µM | 18µM
O=C(NC1CCCCCCC1)C1c2ccccc2C(=O)N1Cc1cccs1 (stereo not given) | n | n | n | 13µM | u
CC(C)C(NC(=O)c1ccc(C(C)(C)C)cc1)C(=O)Nc1ccc(N2CCOCC2)cc1 (stereo not given) | n | n | u | u | u
CNC(=O)c1[nH]nc2c1CCc1ccccc1-2 | n | n | n | n | n
SMILES | HT1080-NT tox | HT1080 IDH1KD tx | IL-1B inflam inh | TDP1 cell CPT | DT40 TDP1 no CPT
CCN(c1ccccc1)S(=O)(=O)c1cc(C(=O)O)ccc1C | n | n | n | n | n
CC(=O)N1CCc2cc(CNS(=O)(=O)c3ccc(Cl)s3)ccc21 | x | x | x | u | 15µM
C=C1CCC2[C@](C)(CO[C@@H]3O[C@H](CO)[C@@H](O)[C@H](O)[C@H]3O)CCC[C@@]2(C)[C@@H]1CCC1=CCOC1=O (stereo not given in full) | n | n | n | n | u
CC(=O)c1cccc(-c2ccnc3c2CC(C(=O)NCc2ccncc2)O3)c1 (stereo not given) | n | n | n | u | u
Cc1onc(-c2c(Cl)cccc2Cl)c1C(=O)Nc1nc(C(C)(C)C)cs1 | u | u | u | u | 23.1µM
COc1ccccc1-c1cn(CC[C@H]2CC[C@@H](NS(=O)(=O)c3ccccc3C)[C@@H](CO)O2)nn1 | n | n | n | u | u
COc1cccc(C2CC(c3ccccc3Cl)Nc3nc(N)nn32)c1 (stereo not given) | n | n | n | n | n
COc1cc(C2C(=O)N(C3CCCCC3)CC(=O)N2CCC2=CCCCC2)ccc1OC(C)C (stereo not given) | x | x | x | n | n
CCOc1ccc(N(CC(=O)Nc2ccccc2Cl)S(C)(=O)=O)cc1 | u | u | n | 18.4µM | 25.9µM
CNC(=O)c1cc(Nc2nnc(-c3ccc(C)c(S(N)(=O)=O)c3)c3ccccc23)ccc1OC | n | n | -74 | n | n
COc1cc(OC)nc(Nc2nc(C(N)Cc3ccc(Cl)cc3)cs2)n1 (stereo not given) | 23.1µM | u | -88.5 | 23.1µM | 14.6µM
O=C(CNC(=O)c1cccc(Cl)c1)NCCCSc1ccccc1 | n | n | n | u | 23µM
COc1cc(OC)c(C2C=CC(=O)CC2)c(OC)c1 (stereo not given) | n | n | u | n | n
CN(C)c1ccc(-c2csc(C(C)(O)c3ccccc3)n2)cc1 (stereo not given) | n | u | n | 14.6µM | 16.4µM
O=C(Nc1ccccn1)c1ccc2ccccc2c1O | n | n | n | n | 15µM
O=C(COc1ccc2ccccc2c1)Nc1ccc(Br)cc1C(=O)O | n | n | n | n | n
O=C(Nc1ccc(Cl)cc1Cl)c1cc(S(=O)(=O)N2CCC3(CC2)OCCO3)ccc1F | x | x | x | 16.4µM | 16.4µM
COc1cccc(N2CCN(C(=O)c3cnn(-c4ccccc4Cl)c3C3CCN(C(=O)OC(C)(C)C)CC3)CC2)c1 | x | x | x | u | 21µM
CC(C)(C)CC(=O)Nc1nnc(SCC(=O)N2CCCCC2)s1 | n | n | n | n | u
COc1ccc(C)cc1NC(=O)CSc1ncc2c(n1)-c1ccc(Cl)cc1N(Cc1ccccc1)S2(=O)=O | x | x | x | 9.2µM | u
FC(F)Sc1ccc(NC(=S)NCC2CCCCC2)cc1 | u | u | -92 | u | u
COC(=O)C1=C(C(=O)OC)C(C(=O)OC)C(C(=O)OC)C(C(=O)OC)(C(=O)OC)C(C(=O)OC)=C1C(=O)OC (stereo not given) | n | u | -99.7 | 2.59µM | 2.59µM
Cc1noc(C)c1C(=O)NCc1ccccc1F | n | n | n | n | n
COc1cc2c(C(=O)N3CCN(c4ccccc4F)CC3)cn(C)c(=O)c2cc1OC | n | n | n | n | n
CCS(=O)(=O)c1ccc(N=Nc2ccc(O)c3ncccc23)c(OC)c1 | 1.5µM | 5.2µM | n | 1.8µM | 1.3µM
CCc1ccc(C2=CC(c3cc(Br)ccc3F)n3ncnc3N2)cc1 (stereo not given) | n | n | u | 23µM | 18µM
NC(=O)c1ccc(NC(=O)COc2cccc3ccccc23)cc1 | n | n | n | n | n
COC(=O)C1=C(C)NC(=O)C1(NC(=O)c1cc(OC)c(OC)c(OC)c1)C(F)(F)F (stereo not given) | x | x | x | n | n
COc1ccc(Nc2nc3ccc(C)cn3c(=O)c2/C=N/O)cc1 | n | n | n | 5.8µM | 6.5µM
